# Test results published in PubChem BioAssay (NCI).
# About 79,000 compounds went through this panel and 15% of them were active in at least one assay; those are over-represented in the sample as a whole. Unmarked numbers belong to inactive results. Activity calls are given as the source filed them. Rule as the data show it: active = growth inhibition above about 70%; inactive = the rest.
# Tests used:
# [1] = NCI Yeast Anticancer Drug Screen. Data for the mlh1 strain (AID 171);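 also: 0% = growth of vehicle-treated control cultures of the same strain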; conditions: S. cerevisiae mlh1 strain growth inhibition, active compounds read high
# Method in brief: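 Yeast screen: mutant strain plus compound, growth scored against vehicle control wells.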
# [2] = NCI Yeast Anticancer Drug Screen. Data for the mlh1 rad18 strain (AID 175); conditions: S. cerevisiae mlh1 rad18 strain growth inhibition, active compounds read high
# Method in brief: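 Compound-treated yeast growth, normalised to vehicle controls. Strain bears defined DNA repair mutations.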
# [3] = NCI Yeast Anticancer Drug Screen. Data for the rad18 strain (AID 177); conditions: S. cerevisiae rad18 mutant growth inhibition, active compounds read high
# Method in brief: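 Inhibition values reflect reduced yeast growth compared with vehicle-treated controls, using a strain engineered with a DNA damage repair defect.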
# [4] = NCI Yeast Anticancer Drug Screen. Data for the rad52 strain (AID 147);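 also: 0% = growth of vehicle-treated control cultures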; conditions: S. cerevisiae rad52 mutant growth inhibition, active compounds read high
# Method in brief: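 Genetically altered yeast (DNA damage repair defect) treated with compound; inhibition calculated relative to vehicle.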
# [5] = NCI Yeast Anticancer Drug Screen. Data for the wt1 strain (AID 149);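 also: 0% = growth of vehicle-treated wt1 cultures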; conditions: S. cerevisiae wt1 strain (SPY 50644) growth inhibition, active compounds read high
# Method in brief: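 Readout: yeast growth inhibition, normalised to vehicle controls, in the wt1 strain exposed to test compounds.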
# [6] = NCI Yeast Anticancer Drug Screen. Data for the rad50EPP+ strain (AID 151);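 also: 0% = growth of vehicle-treated control cultures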; conditions: S. cerevisiae rad50 mutant strain, active compounds read high
# Method in brief: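 Strain rad50EPP+; compound exposure; % growth inhibition vs vehicle.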
# [7] = NCI Yeast Anticancer Drug Screen. Data for the mgt1 strain (AID 153); conditions: S. cerevisiae mgt1 mutant growth inhibition, active compounds read high
# Method in brief: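 Read-out: yeast growth inhibition vs vehicle control. Strain mgt1, drawn from a panel altered in DNA damage repair or cell cycle control.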
# [8] = NCI Yeast Anticancer Drug Screen. Data for the rad50 strain (AID 155);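 also: 0% = growth of vehicle-only cultures of the same strain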; conditions: S. cerevisiae rad50 strain growth inhibition, active compounds read high
# Method in brief: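 Compounds were tested on a yeast strain with an engineered DNA damage repair alteration; the reported value is growth inhibition normalised to vehicle treatment.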
# [9] = NCI Yeast Anticancer Drug Screen. Data for the mec2-1 strain (AID 157); conditions: S. cerevisiae mec2-1 strain, active compounds read high
# Method in brief: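 Cells of the genetically defined mec2-1 yeast strain are incubated with test compound. Inhibition of growth is calculated against vehicle-treated controls.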
# [10] = NCI Yeast Anticancer Drug Screen. Data for the sgs1 mgt1 strain (AID 161);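 also: 0% = growth of cultures given vehicle only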; conditions: S. cerevisiae sgs1 mgt1 strain, active compounds read high
# Method in brief: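 Genetically altered yeast, compound exposure, growth inhibition relative to vehicle.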
# [11] = NCI Yeast Anticancer Drug Screen. Data for the CLN2oe strain (AID 163);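 also: 0% = growth of vehicle-only control cultures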; conditions: S. cerevisiae CLN2oe strain, active compounds read high
# Method in brief: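 Strain altered in cell-cycle control, incubated with compound; growth compared to solvent-treated controls.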
# [12] = NCI Yeast Anticancer Drug Screen. Data for the cln2 rad14 strain (AID 165);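 also: 0% = growth equal to vehicle treated cultures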; conditions: S. cerevisiae cln2 rad14 strain, active compounds read high
# Method in brief: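 The screen exposed genetically defined yeast (cln2 rad14) to test compounds and scored growth inhibition relative to vehicle-treated controls.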
# [13] = NCI Yeast Anticancer Drug Screen. Data for the bub3 strain (AID 167); conditions: S. cerevisiae bub3 mutant strain, active compounds read high
# Method in brief: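 Growth of a checkpoint-deficient yeast mutant is measured after compound exposure. Values represent inhibition relative to vehicle.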
# [14] = NCI Yeast Anticancer Drug Screen. Data for the wt2 strain (AID 169);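 also: 0% = growth of vehicle-treated yeast cultures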; conditions: S. cerevisiae wt2 strain growth inhibition, active compounds read high
# Method in brief: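 Steps: yeast strain treated with compound; growth recorded; inhibition calculated relative to cultures given vehicle alone.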
# [15] = NCI Yeast Anticancer Drug Screen. Data for the sgs1 strain (AID 173);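 also: 0% = growth of vehicle-only control cultures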; conditions: S. cerevisiae sgs1 mutant, active compounds read high
# Method in brief: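 Inhibition of yeast growth served as the measure. The mutant strain was treated with each compound, and growth was normalised to cultures receiving vehicle alone.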
# [16] = at 5.0 µM (retest, dose inferred, filed as 0.5)
# [17] = at 50.0 µM (retest, dose inferred, filed as 5.0)
structure (smiles),measurement,setting,value
C[C@@H]1C[C@H]2[C@@H]3CCC4=CC(=O)C=C[C@]4(C)[C@@]3(Cl)[C@@H](Cl)C[C@]2(C)[C@@]1(O)C(=O)COP(=O)(O)O,growth inhibition,[1]; at 1.2 µM,2%
same,growth inhibition,[1]; at 3.7 µM,3%
same,growth inhibition,[1]; at 11.0 µM,0%
same,growth inhibition,[1]; at 33.0 µM,8%
same,growth inhibition,[1]; at 100.0 µM,12%
same,growth inhibition,[2]; [16],9%
same,growth inhibition,[2]; [17],1%
same,growth inhibition,[2]; at 50.0 µM,-18.3%
same,growth inhibition,[3]; at 1.2 µM,-4%
same,growth inhibition,[3]; at 3.7 µM,-5%
same,growth inhibition,[3]; at 11.0 µM,1%
same,growth inhibition,[3]; at 33.0 µM,7%
same,growth inhibition,[3]; at 100.0 µM,7%
O=C(/C=C/c1cccc(Br)c1)c1cccs1,growth inhibition,[4]; at 1.2 µM,-32%
same,growth inhibition,[4]; at 3.7 µM,-12%
same,growth inhibition,[4]; at 11.0 µM,74% (active)
same,growth inhibition,[4]; at 33.0 µM,97% (active)
same,growth inhibition,[4]; at 100.0 µM,94% (active)
same,growth inhibition,[5]; at 1.2 µM,-15%
same,growth inhibition,[5]; at 3.7 µM,-5%
same,growth inhibition,[5]; at 11.0 µM,61%
same,growth inhibition,[5]; at 33.0 µM,98% (active)
same,growth inhibition,[5]; at 100.0 µM,95% (active)
same,growth inhibition,[6]; at 1.2 µM,-9%
same,growth inhibition,[6]; at 3.7 µM,-5%
same,growth inhibition,[6]; at 11.0 µM,29%
same,growth inhibition,[6]; at 33.0 µM,82% (active)
same,growth inhibition,[6]; at 100.0 µM,85% (active)
same,growth inhibition,[7]; at 1.2 µM,-1%
same,growth inhibition,[7]; at 3.7 µM,13%
same,growth inhibition,[7]; at 11.0 µM,85% (active)
same,growth inhibition,[7]; at 33.0 µM,97% (active)
same,growth inhibition,[7]; at 100.0 µM,92% (active)
same,growth inhibition,[8]; at 1.2 µM,6%
same,growth inhibition,[8]; at 3.7 µM,10%
same,growth inhibition,[8]; [16],8%
same,growth inhibition,[8]; at 11.0 µM,83% (active)
same,growth inhibition,[8]; at 33.0 µM,97% (active)
same,growth inhibition,[8]; [17],96% (active)
same,growth inhibition,[8]; at 50.0 µM,88.2% (active)
same,growth inhibition,[8]; at 100.0 µM,91% (active)
same,growth inhibition,[9]; at 1.2 µM,-16%
same,growth inhibition,[9]; at 3.7 µM,4%
same,growth inhibition,[9]; [16],-9%
same,growth inhibition,[9]; at 11.0 µM,75% (active)
same,growth inhibition,[9]; at 33.0 µM,99% (active)
same,growth inhibition,[9]; [17],98% (active)
same,growth inhibition,[9]; at 50.0 µM,91.5% (active)
same,growth inhibition,[9]; at 100.0 µM,96% (active)
same,growth inhibition,[10]; [16],16%
same,growth inhibition,[10]; [17],96% (active)
same,growth inhibition,[10]; at 50.0 µM,91.8% (active)
same,growth inhibition,[11]; at 1.2 µM,9%
same,growth inhibition,[11]; at 3.7 µM,10%
same,growth inhibition,[11]; at 11.0 µM,84% (active)
same,growth inhibition,[11]; at 33.0 µM,98% (active)
same,growth inhibition,[11]; at 100.0 µM,96% (active)
same,growth inhibition,[12]; [16],11%
same,growth inhibition,[12]; [17],97% (active)
same,growth inhibition,[12]; at 50.0 µM,46.5%
same,growth inhibition,[13]; at 1.2 µM,30%
same,growth inhibition,[13]; at 3.7 µM,45%
same,growth inhibition,[13]; [16],36%
same,growth inhibition,[13]; at 11.0 µM,94% (active)
same,growth inhibition,[13]; at 33.0 µM,98% (active)
same,growth inhibition,[13]; [17],98% (active)
same,growth inhibition,[13]; at 50.0 µM,90.8% (active)
same,growth inhibition,[13]; at 100.0 µM,96% (active)
same,growth inhibition,[14]; at 1.2 µM,-24%
same,growth inhibition,[14]; at 3.7 µM,-16%
same,growth inhibition,[14]; at 11.0 µM,67%
same,growth inhibition,[14]; at 33.0 µM,98% (active)
same,growth inhibition,[14]; at 100.0 µM,95% (active)
same,growth inhibition,[1]; at 1.2 µM,9%
same,growth inhibition,[1]; at 3.7 µM,25%
same,growth inhibition,[1]; at 11.0 µM,89% (active)
same,growth inhibition,[1]; at 33.0 µM,97% (active)
same,growth inhibition,[1]; at 100.0 µM,95% (active)
same,growth inhibition,[15]; at 1.2 µM,-17%
same,growth inhibition,[15]; at 3.7 µM,0%
same,growth inhibition,[15]; at 11.0 µM,78% (active)
same,growth inhibition,[15]; at 33.0 µM,98% (active)
same,growth inhibition,[15]; at 100.0 µM,94% (active)
same,growth inhibition,[2]; [16],21%
same,growth inhibition,[2]; [17],95% (active)
same,growth inhibition,[2]; at 50.0 µM,87.9% (active)
same,growth inhibition,[3]; at 1.2 µM,4%
same,growth inhibition,[3]; at 3.7 µM,26%
same,growth inhibition,[3]; at 11.0 µM,91% (active)
same,growth inhibition,[3]; at 33.0 µM,97% (active)
same,growth inhibition,[3]; at 100.0 µM,93% (active)
